# In PubChem BioAssay (EPA / NIEHS):
# Where “and” joins values, the source holds several entries; their conditions need not be identical. Identical values can stand only once. More than one record can exist for a structure, and the calls need not agree. Calls of active or inactive are those of the source. Rule for the calls: active = hit-call score of the fitted dose curve at least 0.9, where 1 is the maximum; inactive = score below 0.9.
# Columns and labels:
# [1] = BSK_LPS_SRB: Viability Assessment in the BioMAP Diversity Plus: LPS Assay (AID 2283079); conditions: primary human HUVEC with PBMC;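 note: total protein by sulforhodamine B absorbance as a cytotoxicity measure; measured one day after compound addition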
# Summary of the method: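 SRB viability endpoint: cells fixed with 10% TCA, stained with 0.1% SRB, read at 560 nm, 24 h post-dose. HUVEC/PBMC co-culture; signal change in either direction scored relative to DMSO.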
# [2] = read-out: Interleukin-1 alpha (IL1a), IL1A (gene 3552); experiment: BSK_LPS_IL1a: BioMAP Diversity Plus: LPS Assay for Interleukin-1 alpha (IL1a) Biomarker Activity (AID 2283080); conditions: primary human HUVEC with PBMC; actives raise or lower the signal
# Summary of the method: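 Readout is IL-1a level by ELISA, 24 h post-dose, fitted as gain or loss relative to DMSO. System: LPS-activated human primary co-culture of vascular endothelium and peripheral blood mononuclear cells, with parallel SRB total-protein cytotoxicity.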
# [3] = read-out: Monocyte Chemoattractant Protein-1 (MCP1), CCL2 (gene 6347); experiment: BSK_LPS_MCP1: BioMAP Diversity Plus: LPS Assay for Monocyte Chemoattractant Protein-1 (MCP1) Biomarker Activity (AID 2283081); conditions: primary human HUVEC with PBMC; actives raise or lower the signal;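 for AC50: secreted MCP-1 protein quantified by ELISA in culture supernatant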
# Summary of the method: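 Secreted MCP-1 read by ELISA at 24 h post-dosing in an LPS-activated co-culture of endothelial cells with peripheral blood mononuclear cells. Fits run in both directions, DMSO as baseline; parallel SRB staining tracks overt cytotoxicity.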
# [4] = BSK_LPS_PGE2: BioMAP Diversity Plus: LPS Assay for Prostaglandin E2 (PGE2) Biomarker Activity (AID 2283082); conditions: primary human HUVEC with PBMC; actives raise or lower the signal;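 for AC50: secreted prostaglandin E2 measured by ELISA in LPS-stimulated co-culture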
# Summary of the method: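 HUVEC plus human PBMC co-culture stimulated with LPS; secreted PGE2 quantified by ELISA 24 h after chemical dosing. Activity fitted bidirectionally against DMSO baseline; parallel SRB staining (0.1% SRB after 10% TCA fixation, 560 nm) flags overt cytotoxicity.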
# [5] = read-out: Tissue Factor, F3 (gene 2152); experiment: BSK_LPS_TissueFactor: BioMAP Diversity Plus: LPS Assay for Tissue Factor Biomarker Activity (AID 2283084); conditions: primary human HUVEC with PBMC; actives raise or lower the signal
# Summary of the method: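 Compound was added to an endothelial cell/PBMC co-culture, and after 24 h tissue factor (CD142) was read by ELISA. Gain or loss of signal was fitted against a DMSO baseline, and parallel SRB staining (560 nm) tracked overt cytotoxicity.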
# [6] = read-out: Tumor necrosis factor (Homo sapiens) (UniProt P01375); experiment: BSK_LPS_TNFa: BioMAP Diversity Plus: LPS Assay for Tumour Necrosis Factor alpha (TNFa) Biomarker Activity (AID 2283085); conditions: primary human HUVEC with PBMC; actives raise or lower the signal
# Summary of the method: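 Human umbilical vein endothelial cells co-cultured with PBMC and stimulated with LPS. TNFa was measured by ELISA 24 h after chemical dosing, fitted bidirectionally relative to DMSO.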
# [7] = read-out: Vascular cell adhesion molecule 1 (VCAM1), VCAM1 (gene 7412); experiment: BSK_LPS_VCAM1: BioMAP Diversity Plus: LPS Assay for Vascular cell adhesion molecule 1 (VCAM1) Biomarker Activity (AID 2283086); conditions: primary human HUVEC with PBMC; actives raise or lower the signal
# Summary of the method: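 Human umbilical vein endothelial cells co-cultured with PBMC and stimulated with LPS; VCAM-1 measured by ELISA 24 h after dosing. Bidirectional curve fitting against DMSO baseline; cytotoxicity tracked in parallel by SRB total-protein staining.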
# CD38, CD38 (gene 952) = experiment: BSK_SAg_CD38: BioMAP Diversity Plus: SAg Assay for CD38 Biomarker Activity (AID 2283087); conditions: primary human HUVEC with PBMC; actives raise or lower the signal
# Summary of the method: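 Human HUVEC plus PBMC co-culture stimulated with superantigen; CD38 measured by ELISA 24 h after chemical dosing. Fluorescence read-out, bidirectional fit against DMSO; cytotoxicity tracked in parallel by SRB and Alamar Blue.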
# CD40, CD40 (gene 958) = experiment: BSK_SAg_CD40: BioMAP Diversity Plus: SAg Assay for CD40 Biomarker Activity (AID 2283088); conditions: primary human HUVEC with PBMC; actives raise or lower the signal
# Summary of the method: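 CD40 is measured by fluorescence ELISA in an endothelial/PBMC primary human co-culture at 24 h post-dose. Fitting is bidirectional, DMSO baseline. Parallel SRB staining (560 nm) flags cytotoxicity.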
# CD69, CD69 (gene 969) = experiment: BSK_SAg_CD69: BioMAP Diversity Plus: SAg Assay for CD69 Biomarker Activity (AID 2283089); conditions: primary human HUVEC with PBMC; actives raise or lower the signal;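 for AC50: cell surface CD69 protein quantified by ELISA with fluorescence detection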
# Summary of the method: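 HUVEC co-cultured with PBMC were dosed with chemical, and CD69 was measured by ELISA with fluorescence read-out 24 h later. Bidirectional curve fitting used DMSO as negative control and activity baseline.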
# [8] = read-out: Monocyte Chemoattractant Protein-1 (MCP1), CCL2 (gene 6347); experiment: BSK_SAg_MCP1: BioMAP Diversity Plus: SAg Assay for Monocyte Chemoattractant Protein-1 (MCP1) Biomarker Activity (AID 2283090); conditions: primary human HUVEC with PBMC; actives raise or lower the signal
# Summary of the method: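 MCP-1 levels in the endothelial–PBMC SAg co-culture were quantified by ELISA at 24 h post-dosing; both increases and decreases versus DMSO scored. Cytotoxicity monitored by SRB total protein in parallel cultures.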
# [9] = read-out: E-selectin (Homo sapiens) (UniProt P16581); experiment: BSK_SAg_Eselectin: BioMAP Diversity Plus: SAg Assay for Eselectin Biomarker Activity (AID 2283091); conditions: primary human HUVEC with PBMC; actives raise or lower the signal
# Summary of the method: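 Cell-surface E-selectin is read by ELISA at 24 h in the SAg co-culture of HUVEC and PBMC. Curves are fitted in both directions relative to DMSO. Parallel SRB total-protein staining tracks overt toxicity.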
# [10] = read-out: Monokine induced gamma interferon (MIG), CXCL9 (gene 4283); experiment: BSK_SAg_MIG: BioMAP Diversity Plus: SAg Assay for Monokine induced gamma interferon (MIG) Biomarker Activity (AID 2283092); conditions: primary human HUVEC with PBMC; actives raise or lower the signal
# Summary of the method: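 HUVEC plus human PBMC co-culture, chemicals dosed and MIG (CXCL9) quantified by ELISA at 24 h. Bidirectional curve fitting against DMSO as negative control and baseline, so both gain and loss of signal count as activity.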
# [11] = BSK_SAg_PBMCCytotoxicity: PBMC Cytotoxicity Assessment in the BioMAP Diversity Plus: SAg Assay (AID 2283093); conditions: primary human HUVEC with PBMC;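 note: PBMC viability measured as Alamar Blue reduction fluorescence at 546/580 nm; fitted both ways against DMSO so a hit may be loss or gain of signal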;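 for AC50: PBMC superantigen activated with SEB plus TSST-1 one hour after compound addition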
# Summary of the method: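 Human umbilical vein endothelial cells co-cultured with PBMC; PBMC (75,000/well) pre-treated with compound 1 h, then activated with SEB and TSST-1 (20 ng/mL final each) for 90 h. Alamar Blue added 6 h, fluorescence 546/580 nm; bidirectional fit versus DMSO.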
# [12] = read-out: Interleukin-8 (IL8), CXCL8 (gene 3576); experiment: BSK_SAg_IL8: BioMAP Diversity Plus: SAg Assay for Interleukin-8 (IL8) Biomarker Activity (AID 2283094); conditions: primary human HUVEC with PBMC; actives raise or lower the signal
# Summary of the method: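 Human umbilical vein endothelial cells co-cultured with PBMC, stimulated with superantigen; IL-8 measured by ELISA 24 h after chemical dosing. Bidirectional fitting versus DMSO; SRB staining in parallel cultures tracks cytotoxicity.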
# [13] = BSK_SAg_Proliferation: Cell Proliferation Assessment in the BioMAP Diversity Plus: SAg Assay (AID 2283095); conditions: primary human HUVEC with PBMC
# Summary of the method: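 Human umbilical vein endothelial cells co-cultured with PBMC; sulforhodamine B total-protein staining (0.1% SRB after 10% TCA fixation, absorbance 560 nm) at 96 h in sub-confluent culture. Fitted bidirectionally against DMSO.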
# [14] = BSK_SAg_SRB: Viability Assessment in the BioMAP Diversity Plus: SAg Assay (AID 2283096); conditions: primary human HUVEC with PBMC;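 note: cells read one day after compound addition; hits may be either gain or loss of signal compared with DMSO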
# Summary of the method: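 Endothelial/PBMC primary human co-culture; compound 24 h; fix 10% TCA, stain 0.1% SRB, A560; protein content as cytotoxicity proxy; bidirectional curve fit, DMSO = baseline.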
# [15] = read-out: Macrophage colony-stimulating factor (MCSF), CSF1 (gene 1435); experiment: BSK_LPS_MCSF: BioMAP Diversity Plus: LPS Assay for Macrophage colony-stimulating factor (MCSF) Biomarker Activity (AID 2283083); conditions: primary human HUVEC with PBMC; actives raise or lower the signal
# Summary of the method: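 Bidirectional fitting against DMSO was applied to M-CSF levels read by ELISA at 24 h post-dose. The system pairs human umbilical vein endothelium with peripheral blood mononuclear cells; parallel SRB staining tracked cytotoxicity.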
# Chain of Tumor necrosis factor (Homo sapiens) (P01375 whole entry, looked up): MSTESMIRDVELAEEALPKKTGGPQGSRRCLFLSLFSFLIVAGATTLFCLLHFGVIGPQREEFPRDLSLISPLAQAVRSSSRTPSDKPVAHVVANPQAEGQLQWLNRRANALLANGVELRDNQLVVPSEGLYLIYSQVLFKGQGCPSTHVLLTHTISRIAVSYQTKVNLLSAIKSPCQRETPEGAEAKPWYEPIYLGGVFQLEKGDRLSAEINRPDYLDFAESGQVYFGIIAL
# Chain of E-selectin (Homo sapiens) (P16581 whole entry, looked up): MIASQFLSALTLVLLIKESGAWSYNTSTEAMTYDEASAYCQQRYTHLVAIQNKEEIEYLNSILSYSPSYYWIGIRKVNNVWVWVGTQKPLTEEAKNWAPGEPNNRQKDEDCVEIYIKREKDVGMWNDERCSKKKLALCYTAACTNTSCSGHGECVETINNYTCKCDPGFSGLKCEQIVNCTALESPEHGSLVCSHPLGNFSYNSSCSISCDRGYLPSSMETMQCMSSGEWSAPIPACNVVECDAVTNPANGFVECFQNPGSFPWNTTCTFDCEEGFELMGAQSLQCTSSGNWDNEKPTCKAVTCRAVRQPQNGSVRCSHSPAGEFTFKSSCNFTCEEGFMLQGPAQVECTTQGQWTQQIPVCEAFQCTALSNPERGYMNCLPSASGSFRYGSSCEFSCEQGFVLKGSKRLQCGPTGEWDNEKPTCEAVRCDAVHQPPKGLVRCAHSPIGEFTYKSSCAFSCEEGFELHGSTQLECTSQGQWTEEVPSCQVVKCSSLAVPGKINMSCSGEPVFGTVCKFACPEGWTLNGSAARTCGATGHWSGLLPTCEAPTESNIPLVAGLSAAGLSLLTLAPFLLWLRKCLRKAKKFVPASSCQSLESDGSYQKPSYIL
structure (smiles),measurement,setting,value
CC(c1ccc(O)cc1)(c1ccc(O)cc1)c1ccc(O)cc1,AC50,[1],23.9 µM (active)
same,outcome,[2],inactive
same,AC50,[3],20 µM (active)
same,AC50,[4],34.6 µM (active)
same,outcome,[5],inactive
same,AC50,[6],32.6 µM (active)
same,AC50,[7],16.2 µM (active)
same,AC50,"CD38, CD38 (gene 952)",24.5 µM (active)
same,AC50,"CD40, CD40 (gene 958)",20.5 µM (active)
same,AC50,"CD69, CD69 (gene 969)",20 µM (active)
same,AC50,[8],25.9 µM (active)
same,AC50,[9],13.9 µM (active)
same,AC50,[10],33.8 µM (active)
same,outcome,[11],inactive
same,AC50,[12],20 µM (active)
same,AC50,[13],21.6 µM (active)
same,AC50,[14],15.7 µM (active)
Sc1ccccc1,outcome,[1],inactive
same,outcome,[2],inactive
same,outcome,[3],inactive
same,outcome,[4],inactive
same,outcome,[15],inactive
same,outcome,[5],inactive
same,outcome,[6],inactive
same,outcome,[7],inactive
same,outcome,"CD38, CD38 (gene 952)",inactive
same,outcome,"CD40, CD40 (gene 958)",inactive
same,outcome,"CD69, CD69 (gene 969)",inactive
same,outcome,[8],inactive
same,outcome,[9],inactive
same,outcome,[10],inactive
same,outcome,[11],inactive
same,outcome,[12],inactive
same,outcome,[13],inactive
same,outcome,[14],inactive
ClC1=C(Cl)[C@]2(Cl)[C@@H]3[C@H]4C[C@H]([C@@H]5O[C@H]45)[C@@H]3[C@@]1(Cl)C2(Cl)Cl,AC50,[1],7.24 µM (active)
same,outcome,[2],inactive
same,outcome,[3],inactive
same,outcome,[4],inactive
same,outcome,[15],inactive
same,outcome,[5],inactive
same,AC50,[6],4.16 µM (active)
same,outcome,"CD38, CD38 (gene 952)",inactive
same,AC50,"CD40, CD40 (gene 958)",8.47 µM (active)
same,outcome,"CD69, CD69 (gene 969)",inactive
same,AC50,[9],5.87 µM (active)
same,outcome,[10],inactive
same,AC50,[11],5.53 µM (active)
same,outcome,[12],inactive
same,AC50,[13],7.7 µM (active)
same,AC50,[14],8.56 µM (active)
O=C(O)C(F)(F)C(F)(F)C(F)(F)C(F)(F)C(F)(F)C(F)(F)C(F)(F)C(F)(F)C(F)(F)F,AC50,[1],31.3 µM (active) and 56.6 µM (active) and 54.8 µM (active)
same,AC50,[2],45.7 µM (active) and 45.5 µM (active)
same,outcome,[2],inactive
same,AC50,[3],33.2 µM (active) and 54.1 µM (active) and 54.5 µM (active)
same,AC50,[4],24.7 µM (active) and 39 µM (active)
same,outcome,[4],inactive
same,AC50,[5],45.6 µM (active) and 50.6 µM (active)
same,outcome,[5],inactive
same,AC50,[6],54.1 µM (active) and 43.6 µM (active)
same,outcome,[6],inactive
same,AC50,[7],31.2 µM (active) and 56.6 µM (active) and 55.5 µM (active)
same,AC50,"CD38, CD38 (gene 952)",30.4 µM (active) and 53 µM (active) and 51.9 µM (active)
same,AC50,"CD40, CD40 (gene 958)",32.3 µM (active) and 51.6 µM (active) and 44.6 µM (active)
same,AC50,"CD69, CD69 (gene 969)",29.2 µM (active) and 46.9 µM (active) and 46.4 µM (active)
same,AC50,[9],34.3 µM (active) and 54.9 µM (active) and 52.9 µM (active)
same,AC50,[10],33.7 µM (active) and 54.9 µM (active) and 53.5 µM (active)
same,AC50,[11],29.8 µM (active) and 47.3 µM (active) and 51 µM (active)
same,AC50,[12],36.3 µM (active) and 49.4 µM (active) and 41.4 µM (active)
same,AC50,[13],34.1 µM (active) and 46.2 µM (active) and 47.6 µM (active)
same,AC50,[14],32 µM (active) and 53.5 µM (active) and 54.4 µM (active)
Cc1ccccc1CO[C@@H]1C[C@@]2(C(C)C)CC[C@]1(C)O2,outcome,[1],inactive
same,outcome,[2],inactive
same,outcome,[3],inactive
same,outcome,[4],inactive
same,outcome,[15],inactive
same,outcome,[5],inactive
same,outcome,[6],inactive
same,outcome,[7],inactive
same,outcome,"CD38, CD38 (gene 952)",inactive
same,outcome,"CD40, CD40 (gene 958)",inactive
same,outcome,"CD69, CD69 (gene 969)",inactive
same,outcome,[9],inactive
same,outcome,[10],inactive
same,outcome,[11],inactive
same,outcome,[12],inactive
same,outcome,[13],inactive
same,outcome,[14],inactive
